Results: PubChem BioAssay (EPA / NIEHS)
Records with an inconclusive call do not appear. The source made the active and inactive calls. Rule for the calls, unless noted: active = hit-call score of the fitted dose curve at least 0.9, where 1 is the maximum; inactive = score below 0.9.

Experiments:
[1] = BSK_LPS_PGE2: BioMAP Diversity Plus: LPS Assay for Prostaglandin E2 (PGE2) Biomarker Activity (AID 2283082); settings: primary human HUVEC with PBMC; actives raise or lower the signal;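 for AC50: secreted prostaglandin E2 measured by ELISA in LPS-stimulated co-culture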
Method in brief: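 Endpoint derived from bidirectional curve fitting versus DMSO of ELISA-measured PGE2 in LPS-stimulated human primary vascular co-culture (HUVEC with PBMC) harvested at 24 h.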

[2] = read-out: Macrophage colony-stimulating factor (MCSF), CSF1 (gene 1435); assay: BSK_LPS_MCSF: BioMAP Diversity Plus: LPS Assay for Macrophage colony-stimulating factor (MCSF) Biomarker Activity (AID 2283083); settings: primary human HUVEC with PBMC; actives raise or lower the signal
Method in brief: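 HUVEC–PBMC co-culture, M-CSF measured by ELISA 24 h after chemical dosing. Fitted in both directions relative to DMSO as negative control; overt cytotoxicity assessed by SRB total-protein staining in parallel cultures.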

[3] = read-out: Tissue Factor, F3 (gene 2152); assay: BSK_LPS_TissueFactor: BioMAP Diversity Plus: LPS Assay for Tissue Factor Biomarker Activity (AID 2283084); settings: primary human HUVEC with PBMC; actives raise or lower the signal
Method in brief: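 Human umbilical vein endothelial cells co-cultured with PBMC were dosed with compound. Cell-surface CD142 was measured by ELISA 24 h later. Activity was fitted bidirectionally against DMSO, with SRB total-protein staining in parallel cultures for cytotoxicity.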

[4] = read-out: Tumor necrosis factor (Homo sapiens) (UniProt P01375); assay: BSK_LPS_TNFa: BioMAP Diversity Plus: LPS Assay for Tumour Necrosis Factor alpha (TNFa) Biomarker Activity (AID 2283085); settings: primary human HUVEC with PBMC; actives raise or lower the signal
Method in brief: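 Primary human vascular co-culture of HUVEC and PBMC; TNFa ELISA 24 h after treatment, analysed as increase or decrease relative to DMSO control.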

[5] = read-out: Vascular cell adhesion molecule 1 (VCAM1), VCAM1 (gene 7412); assay: BSK_LPS_VCAM1: BioMAP Diversity Plus: LPS Assay for Vascular cell adhesion molecule 1 (VCAM1) Biomarker Activity (AID 2283086); settings: primary human HUVEC with PBMC; actives raise or lower the signal
Method in brief: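 Primary human vascular co-culture (umbilical vein endothelium plus PBMC) stimulated with LPS received chemical; 24 h later VCAM-1 was read by ELISA. Overt cytotoxicity was assessed by sulforhodamine B staining of parallel cultures at the same time point.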

CD40, CD40 (gene 958) = assay: BSK_SAg_CD40: BioMAP Diversity Plus: SAg Assay for CD40 Biomarker Activity (AID 2283088); settings: primary human HUVEC with PBMC; actives raise or lower the signal
Method in brief: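 HUVEC plus PBMC co-culture, superantigen-activated, with CD40 read by ELISA 24 h after dosing. Curves fitted in both directions against DMSO. Overt cytotoxicity checked by parallel SRB total-protein staining.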

CD69, CD69 (gene 969) = assay: BSK_SAg_CD69: BioMAP Diversity Plus: SAg Assay for CD69 Biomarker Activity (AID 2283089); settings: primary human HUVEC with PBMC; actives raise or lower the signal
Method in brief: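 ELISA, fluorescence read-out: CD69 on human umbilical vein endothelial cell + PBMC co-culture, 24 h post-dosing. Gain or loss of signal fitted bidirectionally against DMSO baseline.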

[6] = read-out: Monocyte Chemoattractant Protein-1 (MCP1), CCL2 (gene 6347); assay: BSK_SAg_MCP1: BioMAP Diversity Plus: SAg Assay for Monocyte Chemoattractant Protein-1 (MCP1) Biomarker Activity (AID 2283090); settings: primary human HUVEC with PBMC; actives raise or lower the signal
Method in brief: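 MCP-1 levels in the endothelial–PBMC SAg co-culture were quantified by ELISA at 24 h post-dosing; both increases and decreases versus DMSO scored. Cytotoxicity monitored by SRB total protein in parallel cultures.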

[7] = read-out: E-selectin (Homo sapiens) (UniProt P16581); assay: BSK_SAg_Eselectin: BioMAP Diversity Plus: SAg Assay for Eselectin Biomarker Activity (AID 2283091); settings: primary human HUVEC with PBMC; actives raise or lower the signal
Method in brief: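 Human umbilical vein endothelial cells co-cultured with peripheral blood mononuclear cells, SAg system. E-selectin is measured by ELISA 24 h after dosing and fitted bidirectionally against DMSO. Cytotoxicity is checked by SRB staining of parallel cultures.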

[8] = read-out: Monokine induced gamma interferon (MIG), CXCL9 (gene 4283); assay: BSK_SAg_MIG: BioMAP Diversity Plus: SAg Assay for Monokine induced gamma interferon (MIG) Biomarker Activity (AID 2283092); settings: primary human HUVEC with PBMC; actives raise or lower the signal
Method in brief: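 ELISA readout of MIG/CXCL9; primary human umbilical vein endothelial cells co-cultured with peripheral blood mononuclear cells; 24 h post-dose; gain/loss fit vs DMSO baseline.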

[9] = BSK_SAg_PBMCCytotoxicity: PBMC Cytotoxicity Assessment in the BioMAP Diversity Plus: SAg Assay (AID 2283093); settings: primary human HUVEC with PBMC;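 note: PBMC viability measured as Alamar Blue reduction fluorescence at 546/580 nm; fitted both ways against DMSO so a hit may be loss or gain of signal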;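 for AC50: PBMC superantigen activated with SEB plus TSST-1 one hour after compound addition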
Method in brief: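 HUVEC/PBMC co-culture; PBMC exposed to chemical 1 h before SEB and TSST-1 activation (20 ng/mL each), incubated 90 h, then Alamar Blue 6 h, fluorescence 546/580 nm. Bidirectional fit versus DMSO baseline.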

[10] = read-out: Interleukin-8 (IL8), CXCL8 (gene 3576); assay: BSK_SAg_IL8: BioMAP Diversity Plus: SAg Assay for Interleukin-8 (IL8) Biomarker Activity (AID 2283094); settings: primary human HUVEC with PBMC; actives raise or lower the signal
Method in brief: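 In this co-culture of human umbilical vein endothelium with peripheral blood mononuclear cells, IL-8 is assayed by ELISA at 24 h. DMSO serves as baseline for bidirectional curve fitting.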

[11] = BSK_SAg_Proliferation: Cell Proliferation Assessment in the BioMAP Diversity Plus: SAg Assay (AID 2283095); settings: primary human HUVEC with PBMC;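 note: relative cell number as total protein by SRB absorbance in sub-confluent culture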
Method in brief: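 Readout is SRB-stained protein (560 nm) in a primary human HUVEC and PBMC co-culture; sub-confluent cultures are read at 96 h. Activity is fitted bidirectionally using DMSO as baseline.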

[12] = BSK_SAg_SRB: Viability Assessment in the BioMAP Diversity Plus: SAg Assay (AID 2283096); settings: primary human HUVEC with PBMC;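 note: cells read one day after compound addition; hits may be either gain or loss of signal compared with DMSO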
Method in brief: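 Human umbilical vein endothelial cells co-cultured with PBMC, read 24 h after compound dosing. Total protein measured by sulforhodamine B staining (0.1% SRB after 10% TCA fixation, absorbance 560 nm); bidirectional fit versus DMSO baseline.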

CD38, CD38 (gene 952) = assay: BSK_SAg_CD38: BioMAP Diversity Plus: SAg Assay for CD38 Biomarker Activity (AID 2283087); settings: primary human HUVEC with PBMC; actives raise or lower the signal
Method in brief: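 Fluorescence ELISA of cell-surface CD38 served as the read-out, with either increase or decrease fitted against DMSO controls. Cells were a human umbilical vein endothelium plus PBMC co-culture under SEB/TSST-1 stimulation, measured 24 h after dosing.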

[13] = target: human CYP2B6, CYP2B6 (gene 1555) (UniProt P20813); assay: NVS_ADME_hCYP2B6: NovaScreen (NVS) CYP450-related Enzyme Activity (ADME) Assay for human CYP2B6 (AID 2283101; active = hit-call score of the fitted dose curve at least 0.9, where 1 is the maximum)
Chain of human CYP2B6, CYP2B6 (gene 1555) (P20813 whole entry, looked up): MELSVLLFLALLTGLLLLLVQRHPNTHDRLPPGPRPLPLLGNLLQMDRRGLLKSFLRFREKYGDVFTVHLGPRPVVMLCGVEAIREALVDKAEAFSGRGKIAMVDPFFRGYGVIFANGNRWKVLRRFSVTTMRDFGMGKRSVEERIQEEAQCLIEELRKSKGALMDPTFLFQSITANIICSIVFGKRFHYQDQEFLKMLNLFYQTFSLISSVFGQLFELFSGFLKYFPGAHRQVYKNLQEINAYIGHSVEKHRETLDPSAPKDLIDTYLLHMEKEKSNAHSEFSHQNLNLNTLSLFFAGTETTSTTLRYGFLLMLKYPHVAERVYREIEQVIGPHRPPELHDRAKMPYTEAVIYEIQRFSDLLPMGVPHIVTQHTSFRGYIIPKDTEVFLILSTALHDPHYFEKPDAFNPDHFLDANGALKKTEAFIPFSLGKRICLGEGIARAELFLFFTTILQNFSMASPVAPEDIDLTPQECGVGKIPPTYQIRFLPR
Method in brief: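 Fluorescence-based enzyme activity of recombinant human CYP2B6, measured 1 h post-dose against acetonitrile vehicle baseline. Screened at a single concentration of 10 uM in duplicate before concentration-response follow-up.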

[14] = target: human CYP2D6, CYP2D6 (gene 1565) (UniProt P10635); assay: NVS_ADME_hCYP2D6: NovaScreen (NVS) CYP450-related Enzyme Activity (ADME) Assay for human CYP2D6 (AID 2283107; active = hit-call score of the fitted dose curve at least 0.9, where 1 is the maximum)
Chain of human CYP2D6, CYP2D6 (gene 1565) (P10635 whole entry, looked up): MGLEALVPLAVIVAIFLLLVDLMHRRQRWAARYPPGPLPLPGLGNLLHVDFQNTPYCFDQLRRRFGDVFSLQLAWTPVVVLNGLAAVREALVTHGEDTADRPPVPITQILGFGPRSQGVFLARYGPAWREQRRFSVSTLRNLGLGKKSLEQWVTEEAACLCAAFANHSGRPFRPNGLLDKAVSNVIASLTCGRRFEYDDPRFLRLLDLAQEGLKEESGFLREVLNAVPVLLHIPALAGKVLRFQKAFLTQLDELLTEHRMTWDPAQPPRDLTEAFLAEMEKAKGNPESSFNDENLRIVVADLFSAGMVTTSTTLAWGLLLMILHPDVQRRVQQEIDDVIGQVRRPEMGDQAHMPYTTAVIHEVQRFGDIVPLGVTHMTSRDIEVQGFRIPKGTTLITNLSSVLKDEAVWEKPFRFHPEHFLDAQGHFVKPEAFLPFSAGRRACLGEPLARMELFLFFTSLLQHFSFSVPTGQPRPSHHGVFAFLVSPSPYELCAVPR
Method in brief: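 Cell-free assay using recombinant human CYP2D6 expressed in insect cells, with a fluorogenic substrate read after 1 h. Primary screen in duplicate at 10 uM; actives followed up in concentration series. Loss of signal fitted relative to acetonitrile.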

[15] = target: human CYP2C9, CYP2C9 (gene 1559) (UniProt P11712); assay: NVS_ADME_hCYP2C9: NovaScreen (NVS) CYP450-related Enzyme Activity (ADME) Assay for human CYP2C9 (AID 2283108; active = hit-call score of the fitted dose curve at least 0.9, where 1 is the maximum)
Chain of human CYP2C9, CYP2C9 (gene 1559) (P11712 whole entry, looked up): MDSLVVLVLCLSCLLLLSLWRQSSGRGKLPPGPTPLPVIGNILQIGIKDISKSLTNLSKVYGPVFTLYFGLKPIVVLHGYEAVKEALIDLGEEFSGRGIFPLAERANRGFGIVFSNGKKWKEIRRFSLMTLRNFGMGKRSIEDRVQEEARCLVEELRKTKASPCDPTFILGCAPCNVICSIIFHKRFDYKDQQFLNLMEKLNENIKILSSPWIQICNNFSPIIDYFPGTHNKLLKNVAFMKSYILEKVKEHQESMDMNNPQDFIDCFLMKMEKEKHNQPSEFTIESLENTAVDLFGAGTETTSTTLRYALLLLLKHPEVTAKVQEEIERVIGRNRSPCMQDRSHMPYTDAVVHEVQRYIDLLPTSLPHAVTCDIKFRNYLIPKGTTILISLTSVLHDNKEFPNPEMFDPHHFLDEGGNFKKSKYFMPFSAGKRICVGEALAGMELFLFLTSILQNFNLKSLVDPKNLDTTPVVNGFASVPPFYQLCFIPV
Method in brief: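 Recombinant human CYP2C9 expressed in SF9 cells, fluorogenic substrate, fluorescence read 0.75 h after dosing. Chemicals first run in duplicate at 10 uM, with actives followed in concentration series; loss of signal versus acetonitrile baseline.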

Measured: AC50

Chain of Tumor necrosis factor (Homo sapiens) (P01375 whole entry, looked up): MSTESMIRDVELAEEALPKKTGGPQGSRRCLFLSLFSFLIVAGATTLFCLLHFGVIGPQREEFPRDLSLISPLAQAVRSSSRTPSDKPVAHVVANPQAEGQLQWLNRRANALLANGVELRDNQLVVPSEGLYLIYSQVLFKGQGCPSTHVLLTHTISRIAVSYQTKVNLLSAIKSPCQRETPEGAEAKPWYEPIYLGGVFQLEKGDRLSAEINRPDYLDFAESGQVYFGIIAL
Chain of E-selectin (Homo sapiens) (P16581 whole entry, looked up): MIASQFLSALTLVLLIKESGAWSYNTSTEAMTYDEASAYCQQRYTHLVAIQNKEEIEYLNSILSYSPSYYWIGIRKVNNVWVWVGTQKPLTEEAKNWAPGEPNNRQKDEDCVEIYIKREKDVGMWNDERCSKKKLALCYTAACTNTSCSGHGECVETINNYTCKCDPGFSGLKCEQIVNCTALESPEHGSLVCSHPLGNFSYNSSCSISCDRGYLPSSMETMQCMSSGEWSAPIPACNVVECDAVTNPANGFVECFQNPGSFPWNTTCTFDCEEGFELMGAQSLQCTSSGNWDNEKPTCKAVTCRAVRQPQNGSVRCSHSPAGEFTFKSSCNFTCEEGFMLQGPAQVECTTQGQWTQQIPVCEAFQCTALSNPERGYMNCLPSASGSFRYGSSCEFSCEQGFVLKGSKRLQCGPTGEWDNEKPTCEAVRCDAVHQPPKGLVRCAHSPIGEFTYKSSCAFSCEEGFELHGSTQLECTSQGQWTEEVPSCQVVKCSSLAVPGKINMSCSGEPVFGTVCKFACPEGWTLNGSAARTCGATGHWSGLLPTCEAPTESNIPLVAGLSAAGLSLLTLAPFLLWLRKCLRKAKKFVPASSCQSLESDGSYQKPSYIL

OCCOCCO
inactive: [1] | [2] | [3] | [4] | [5] | CD40, CD40 (gene 958) | CD69, CD69 (gene 969) | [6] | [7] | [8] | [9] | [10] | [11] | [12]

Cc1ccc([N+](=O)[O-])cc1
inactive: [1] | [2] | [3] | [4] | [5] | CD38, CD38 (gene 952) | CD40, CD40 (gene 958) | CD69, CD69 (gene 969) | [6] | [7] | [9] | [10] | [11] | [12]

CC(O)CCO (stereo not drawn)
inactive: [1] | [2] | [3] | [4] | [5] | CD38, CD38 (gene 952) | CD40, CD40 (gene 958) | CD69, CD69 (gene 969) | [6] | [7] | [9] | [10] | [11] | [12]

Cc1ccc(N)cc1
inactive: [1] | [2] | [3] | [4] | [5] | CD40, CD40 (gene 958) | CD69, CD69 (gene 969) | [6] | [7] | [8] | [9] | [10] | [11] | [12]

C[N+](C)(C)CC1CO1 (stereo not drawn)
inactive: [1] | [2] | [3] | [4] | [5] | CD40, CD40 (gene 958) | CD69, CD69 (gene 969) | [6] | [7] | [8] | [9] | [10] | [11] | [12]

CCN(CC)N=O
inactive: [1] | [2] | [3] | [4] | [5] | CD40, CD40 (gene 958) | CD69, CD69 (gene 969) | [6] | [7] | [9] | [10] | [11] | [12]

O=[N+]([O-])c1ccc(Oc2ccc(Cl)cc2Cl)cc1
inactive: [1] | [3] | [4] | [5] | CD69, CD69 (gene 969) | [9] | [12]
active: [2] 31.1 µM | CD40, CD40 (gene 958) 20 µM | [6] 29.1 µM | [7] 27.4 µM | [10] 33.9 µM | [11] 32 µM

CCOC(=O)[C@]1(c2ccccc2)Oc2ccccc2[C@@H]1N
active: [6] 30.1 µM | [9] 24.3 µM | [11] 31.3 µM | [13] 0.269 µM | [14] 1.3 µM | [15] 5.79 µM
inactive: [1] | [2] | [3] | [4] | [5] | CD40, CD40 (gene 958) | CD69, CD69 (gene 969) | [7] | [10] | [12]

CC(C)(O)c1cnn2c(-c3ccc(F)c(-c4c(F)cccc4C#N)c3)cnc2n1
inactive: [3] | CD38, CD38 (gene 952) | CD69, CD69 (gene 969) | [6] | [7] | [11] | [12]
active: [1] 30.6 µM | [2] 20 µM | [4] 9.68 µM | [5] 20 µM | CD40, CD40 (gene 958) 20 µM | [9] 7.8 µM | [10] 4.31 µM | [15] 2.24 µM

ClCCOCCCl
inactive: [1] | [2] | [3] | [4] | [5] | CD38, CD38 (gene 952) | CD40, CD40 (gene 958) | CD69, CD69 (gene 969) | [6] | [7] | [9] | [10] | [11] | [12]
active: [15] 15 µM

Nc1cc(Cl)cc(C(=O)O)c1Cl
inactive: [1] | [2] | [3] | [4] | [5] | CD40, CD40 (gene 958) | CD69, CD69 (gene 969) | [6] | [7] | [9] | [10] | [11] | [12]

c1ccc(NNc2ccccc2)cc1
active: [1] 10.6 µM
inactive: [2] | [3] | [4] | [5] | CD40, CD40 (gene 958) | CD69, CD69 (gene 969) | [6] | [7] | [9] | [10] | [11] | [12]
